Drawing on PubChem BioAssay (NCATS), this text covers efficacy, outcome and AC50 for 28 compounds.

SMILES strings stand for the structures. A number with no mark means an inactive call. For part of these data: Potency and affinity values are given separately. Active and inactive are the calls of the source. How the calls were made is not given here.

The conditions of experiment [1]: Ebola virus entry assay, green fluorescence channel.
For experiment [2] the following is noted: Ebola virus entry assay, blue channel fluorescence.
The conditions of experiment [3]: Ebola virus entry assay, ratio channel.
For experiment [4] the following is noted: Ebola virus entry assay, green channel fluorescence.
For experiment [5] the following is noted: Ebola virus entry assay, reporter ratio channel; Channel type: primary.
The conditions of experiment [6]: Ebola virus entry assay, blue channel (ratio component).
Wherever efficacy is given: 0% is about no effect.

On to `COc1nc(C)nc(Cl)c1NC1=NCCN1`, for which the efficacy in experiment [1] was -23.1%. For the same compound, the outcome in experiment [2], in experiment [3], in experiment [4], in experiment [5] and in experiment [6] was inactive.

`C=Cc1c(C)c2cc3[nH]c(cc4nc(cc5nc(cc1[nH]2)C(C)=C5CCC(=O)O)C(CCC(=O)O)=C4C)c(C)c3C=C`: the efficacy in experiment [1] is 15.1%. Besides, the compound was called inactive in experiment [2], in experiment [3], in experiment [4], in experiment [5] and in experiment [6].

Regarding `CCCc1nc(C)c2c(=O)[nH]c(-c3cc(S(=O)(=O)N4CCN(CC)CC4)ccc3OCC)nn12`, in experiment [1], the efficacy was 25.4%. Moreover, the compound was classed as inactive in experiment [2], in experiment [3], in experiment [4], in experiment [5] and in experiment [6].

Take `C[N+]1(C)CCC(=C(c2ccccc2)c2ccccc2)CC1`: the efficacy in experiment [1] is -9.5%. Moreover, the compound was classed as inactive in experiment [2], in experiment [3], in experiment [4], in experiment [5] and in experiment [6].

Take `O=C(O)CN(CCOCCOCCN(CC(=O)O)CC(=O)O)CC(=O)O`: the efficacy in experiment [1] was 19.2%. For the same compound, the compound was called inactive in experiment [2], in experiment [3], in experiment [4], in experiment [5] and in experiment [6].

As for `CC(C)=C[C@@H]1[C@@H](C(=O)OCc2coc(Cc3ccccc3)c2)C1(C)C`, the efficacy in experiment [1] was 20%. The call in experiment [2], in experiment [3], in experiment [4], in experiment [5] and in experiment [6] was inactive.

For the compound `CCOC(=O)[C@H](CCc1ccccc1)N[C@@H](C)C(=O)N(CC(=O)O)C1Cc2ccccc2C1`, the efficacy in experiment [1] is 28.2%. For the same compound, the compound was classed as inactive in experiment [2], in experiment [4] and in experiment [6]. Also, the half-maximal activity concentration (AC50) in experiment [3] and in experiment [5] was 20 µM (active) each time.

Take `CCOC(=O)C(C)(C)Oc1ccc(Cl)cc1`: the efficacy in experiment [1] was 22.6%. Further, the result in experiment [2], in experiment [3], in experiment [4], in experiment [5] and in experiment [6] was inactive.

Turning to `OC1C(O)C(O)C(O)C(O)C1O` (stereo not drawn), in experiment [1], the efficacy is 12.1%. Moreover, the compound was classed as inactive in experiment [2], in experiment [3], in experiment [4], in experiment [5] and in experiment [6].

As to `CC[N+](CC)(CC)CCOC(=O)C(C1CCCC1)C1CCCC1`, the efficacy in experiment [1] is 39.4%. For the same compound, the compound was classed as inactive in experiment [2], in experiment [3], in experiment [4], in experiment [5] and in experiment [6].

Consider `CCOCC(O)COc1ccc(NC(=O)CC[S+](C)C)cc1` (stereo not drawn), for which the efficacy in experiment [1] was -21.6%. The compound was classed as inactive in experiment [2], in experiment [3], in experiment [4], in experiment [5] and in experiment [6].

Turning to `O=C1Cc2cc(Cl)ccc2N1`, the efficacy in experiment [1] was -20.6%. The compound was called inactive in experiment [2], in experiment [3], in experiment [4], in experiment [5] and in experiment [6].

As to `C[N+]12CCC(CC1)C(OC(=O)C(O)(c1ccccc1)c1ccccc1)C2` (stereo not drawn), in experiment [1], the efficacy was 11.2%. The outcome in experiment [2], in experiment [3], in experiment [4], in experiment [5] and in experiment [6] was inactive.

Take `NS(=O)(=O)c1cc2c(cc1Cl)NC(C1CC3C=CC1C3)NS2(=O)=O` (stereo not drawn): in experiment [1], the efficacy was -30.9%. Besides, the result in experiment [2], in experiment [3], in experiment [4], in experiment [5] and in experiment [6] was inactive.

Consider `C[C@H]1C[C@H]2[C@@H]3CCC4=CC(=O)C=C[C@]4(C)[C@H]3C(=O)C[C@]2(C)[C@@]1(O)C(=O)CO`, for which, in experiment [1], the efficacy is -24.9%. Besides, the compound was called inactive in experiment [2], in experiment [3], in experiment [4], in experiment [5] and in experiment [6].

For the compound `CNC1CCCN(c2c(F)cc3c(=O)c(C(=O)O)cn(C4CC4)c3c2OC)C1` (stereo not drawn), the efficacy in experiment [1] was -29.7%. The result in experiment [2], in experiment [3], in experiment [4], in experiment [5] and in experiment [6] was inactive.

On to `CC(C)(C)c1nnc(NS(=O)(=O)c2ccc(N)cc2)s1`, for which, in experiment [1], the efficacy was -23%. Besides, the result in experiment [2], in experiment [3], in experiment [4], in experiment [5] and in experiment [6] was inactive.

On to `C[C@@H](O)[C@H](N)C(=O)O`, for which the efficacy in experiment [1] is -9.88%. For the same compound, the call in experiment [2], in experiment [3], in experiment [4], in experiment [5] and in experiment [6] was inactive.

Turning to `N[C@@H](CSCCCO)C(=O)O`, the efficacy in experiment [1] is 25.1%. Besides, the outcome in experiment [2], in experiment [3], in experiment [4], in experiment [5] and in experiment [6] was inactive.

Regarding `CNC(=O)Oc1cccc2ccccc12`, in experiment [1], the efficacy is 18.8%. The compound was classed as inactive in experiment [2], in experiment [3], in experiment [4], in experiment [5] and in experiment [6].

Consider `CCOc1cc(N)c(Cl)cc1C(=O)NCC1CN(Cc2ccc(F)cc2)CCO1` (stereo not drawn), for which the efficacy in experiment [1] is 26.3%. The result in experiment [2], in experiment [3], in experiment [4] and in experiment [6] was inactive. Besides, in experiment [5], the AC50 is 39.8 µM (active).

As for `NNc1nnc(NN)c2ccccc12`, the efficacy in experiment [1] is -13%. Also, the outcome in experiment [2], in experiment [3], in experiment [4], in experiment [5] and in experiment [6] was inactive.

As for `NC(=O)CCCCC1CCSS1` (stereo not drawn), in experiment [1], the efficacy was 19.1%. Further, the outcome in experiment [2], in experiment [3], in experiment [4], in experiment [5] and in experiment [6] was inactive.

On to `COc1cc(C(=O)NCCCCCC(=O)O)cc(OC)c1OC`, for which the efficacy in experiment [1] is -33.5%. In addition, the compound was called inactive in experiment [2], in experiment [3], in experiment [4], in experiment [5] and in experiment [6].

Turning to `CCNC(=O)NCc1cccc(Cl)c1`, in experiment [1], the efficacy is 7%. The call in experiment [2], in experiment [3], in experiment [4], in experiment [5] and in experiment [6] was inactive.

In the case of `C[N+](C)(C)CC[N+]1(C)Cc2c(Cl)c(Cl)c(Cl)c(Cl)c2C1`, in experiment [1], the efficacy was 13.2%. Besides, the outcome in experiment [2], in experiment [3], in experiment [4], in experiment [5] and in experiment [6] was inactive.

`C/C(=N/NC(=O)c1ccncc1)C(=O)O`: in experiment [1], the efficacy is -27.5%. In addition, the call in experiment [2], in experiment [3], in experiment [4], in experiment [5] and in experiment [6] was inactive.

For the compound `NCC(=O)O`, the efficacy in experiment [1] was 13.7%. Also, the result in experiment [2], in experiment [3], in experiment [4], in experiment [5] and in experiment [6] was inactive.

As a reminder, the AC50 is the concentration at which the activity in the assay is half-maximal.
